According to PubChem BioAssay AID720513 (Broad Institute, 2013):
Out of some 2,100 compounds screened, about 480 (23%) were called active. Roughly 5% stayed inconclusive and do not appear here. Not all results are given here. Entries with a potency or affinity are not part of this list. Values without a mark were called inactive.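 The calls were made as follows: active = fitted curve reaches 40% activation at or below the top valid concentration, in every replicate test; inconclusive = replicate tests disagree on the call; inactive = the rest, including activity in the opposite direction.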

Experiment: activators raising PGC1a acetylation in cells, dose response, cell-based, cherry-picked samples, set 6 (AID 720513);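 also: cells made to overexpress flag tagged PGC1a plus GCN5 acetyltransferase by viral infection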
Conditions: U2OS PGC1a acetylation AlphaLISA, overnight, 0 = neutral, -100 = inhibitor control; series mostly up to 19.5 µM; activation (acetylation increase): at the top concentration

SMILES	activation (acetylation increase)
N#Cc1c(C#N)c(O)c2ccccc2c1O	15%
OC[C@@H]1CN(Cc2ccccc2)C[C@H](n2cnc3c(NCc4ccc(F)cc4)ncnc32)O1	0.342%
O=C(COc1ccc(Cl)cc1Cl)NCCCN1CCOCC1	8.53%
COc1cc(NS(=O)(=O)c2ccc(N)cc2)nc(OC)n1	17.8%
CN(C)S(=O)(=O)c1ccc(N2CCCC2)c(C(=O)NCc2cccc(C(F)(F)F)c2)c1	4.68%
COc1ccc(NC(=O)N[C@@H]2CC[C@H](CCn3cc(-c4ccccc4F)nn3)O[C@H]2CO)cc1	19%
COc1ccccc1C1c2c(C)nn(-c3ccccc3)c2NC(=O)C1NC(=O)c1ccccc1 (stereo unspecified)	-23.3%
Cn1cnnc1Sc1ccc(/C=C/C(=O)c2ccc(O)cc2)cc1[N+](=O)[O-]	-94.3%
O=C(Nc1ccc(F)cc1)c1ccccc1	22.9%
O=C(Nc1ccc(F)cc1)N1CCCCN2[C@H](CO)[C@H](c3ccc(C#Cc4ccccc4)cc3)[C@H]2C1	-84.6%
CC(C)NC(=O)N(C)C[C@H]1OCCCC[C@@H](C)Oc2ccc(NC(=O)CCCN(C)C)cc2C(=O)N([C@@H](C)CO)C[C@@H]1C	-5%
C[C@@H]1CN([C@@H](C)CO)C(=O)CCCn2cc(nn2)CO[C@H]1CN(C)Cc1ccncc1	8.73% [at 21 µM]
C#CC(=O)N(c1ccc(OC)c(OC)c1)C(C(=O)NC1CCCC1)c1cccs1 (stereo unspecified)	-99.1%
O=C(NC1CCCCC1)C(c1ccc2ncccc2c1)N(Cc1ccc2c(c1)OCO2)C(=O)c1ccc2c(c1)OCCO2 (stereo unspecified)	9.19%
COc1ccc(N2C(=O)CC2(/C=C/c2ccccc2OC)C(=O)NC2CCCC2)cc1 (stereo unspecified)	20.7%
CCCC(C(=O)NC(C)(C)C)N(Cc1ccc(F)cc1)C(=O)c1snc(C(N)=O)c1N (stereo unspecified)	-19.4%
C#CC(=O)N(c1ccc(OC)cc1OC)C(C(=O)NC1CCCC1)c1cccs1 (stereo unspecified)	-106%
C#CC(=O)N(c1cccc(OC)c1)C(C(=O)NC1CCCC1)c1cccs1 (stereo unspecified)	-104%
CCCCN(C(=O)CCC(=O)Nc1cc(C)on1)C(C(=O)NC1CCCC1)c1ccc(OC)cc1 (stereo unspecified)	-10.7%
CC12CC(c3ccccc3O1)N(C(=O)c1ccc(Br)o1)C(=O)N2c1ccccc1 (stereo unspecified)	-8.31%
CCCOc1ccccc1-n1sc2c(c1=S)-c1cc(OC)cc3c1N(C(=O)C3=O)C2(C)C	-46.2%
COc1cccc(-c2nn(-c3ccccc3)cc2CN(C)C(C)c2ccncn2)c1 (stereo unspecified)	15.7%
Cc1c(NC(=O)c2ccccc2NS(=O)(=O)c2ccc(Br)cc2)c(=O)n(-c2ccccc2)n1C	-8.93%

SMILES	activation (acetylation increase)
CCOC(=O)C1=C(NC(=O)c2ccc(Br)o2)Nc2ccccc2N=C1	31.5%
CCCNC(=O)N(C)C[C@H]1Oc2cc(C#CC(C)C)ccc2S(=O)(=O)N([C@@H](C)CO)C[C@H]1C	0.778%
CC(C)C#Cc1cnc2c(c1)C(=O)N([C@H](C)CO)C[C@H](C)[C@H](CN(C)C(=O)CN1CCOCC1)O2	23.2%
Cc1cc(-c2ccc(Cl)cc2)n2ncnc2n1	-15.3%
CO[C@@H]1CN(C)C(=O)c2cc(NC(C)=O)ccc2OC[C@H](C)N(C(=O)c2cccnc2)C[C@H]1C	-7.97%
COc1ccc(C2c3c(oc4ccccc4c3=O)C(=O)N2CCN2CCOCC2)cc1OC (stereo unspecified)	6.79%
CCOc1ccc2c(c1)C(C)=CC(C)(C)N2S(=O)(=O)c1ccc(NC(C)=O)cc1	8.98%
Cn1cnc(S(=O)(=O)N2C[C@@H](O)COC[C@H]3O[C@H](CC(=O)NCc4cc(F)cc(F)c4)CC[C@@H]32)c1	17.1%
CCn1c(COc2ccc(=O)n(-c3ccccc3)n2)nnc1SCc1ccc(C)cc1	26.3%
CC(C)(C)Cc1nnc(NS(=O)(=O)c2ccc(F)cc2)s1	20.2%
O=S(=O)(Nc1nc2c(s1)CCCC2)c1ccc(F)cc1	16.7%
CC(C)CC#Cc1ccc2c(c1)O[C@@H](CN(C)C)[C@H](C)CN([C@@H](C)CO)S2(=O)=O	13.1%
Cn1ccc2cc(OCc3ccccc3)ccc21	11%
N=c1sccn1CC(=O)Nc1ccccc1Sc1ccccc1	-28.5%
COC(=O)c1c(C)oc(C)c1S(=O)(=O)Nc1ccccc1	-8.61%
Cc1cc(C)c(S(=O)(=O)N2CC=C(c3ccccc3)CC2)c(C)c1	36.4%
CCCCCCNC(=O)c1ncn[nH]1	-9.03%
O=C(N[C@@H]1CC[C@@H](CCNS(=O)(=O)c2ccccc2Cl)O[C@@H]1CO)c1ccc(F)cc1	2.33%
N=C1C(c2nc3ccccc3s2)=C(O)CN1NC(=O)c1ccc([N+](=O)[O-])cc1	31.2%
O=C(Nc1ccc(OC(=O)c2ccccc2)c(-c2nc3ccccc3s2)c1)c1ccccc1	8.72%
O=C(NCC1CCCO1)c1cc2c([nH]c3ccccc32)c(-c2cccc(Cl)c2)n1 (stereo unspecified)	40%
CNC[C@@H]1OCCCC[C@@H](C)Oc2ccc(NS(=O)(=O)c3ccc(C)cc3)cc2C(=O)N([C@H](C)CO)C[C@@H]1C	15.5%
COc1cc(Cl)c(S(=O)(=O)N2CC(C)OC(C)C2)cc1Cl (stereo unspecified)	26.5%
